Experimental data taken from paper PMC4336329 (PLoS ONE, 2015).
The campaign covered roughly 310,000 compounds. About 2,200 (0.71%) showed an effect of 50% or more. Effects have a minus sign here. What follows is part of a selection rich in strong results, with near analogues and random picks from the rest.

The compounds below were run against human ether-à-go-go-related gene (hERG) potassium channel (human, UniProt Q12809) (assay: primary screen, population patch clamp on CHO cells stably expressing hERG; higher = less effect of the substance).
human ether-à-go-go-related gene (hERG) potassium channel, sequence (Q12809 whole entry, looked up): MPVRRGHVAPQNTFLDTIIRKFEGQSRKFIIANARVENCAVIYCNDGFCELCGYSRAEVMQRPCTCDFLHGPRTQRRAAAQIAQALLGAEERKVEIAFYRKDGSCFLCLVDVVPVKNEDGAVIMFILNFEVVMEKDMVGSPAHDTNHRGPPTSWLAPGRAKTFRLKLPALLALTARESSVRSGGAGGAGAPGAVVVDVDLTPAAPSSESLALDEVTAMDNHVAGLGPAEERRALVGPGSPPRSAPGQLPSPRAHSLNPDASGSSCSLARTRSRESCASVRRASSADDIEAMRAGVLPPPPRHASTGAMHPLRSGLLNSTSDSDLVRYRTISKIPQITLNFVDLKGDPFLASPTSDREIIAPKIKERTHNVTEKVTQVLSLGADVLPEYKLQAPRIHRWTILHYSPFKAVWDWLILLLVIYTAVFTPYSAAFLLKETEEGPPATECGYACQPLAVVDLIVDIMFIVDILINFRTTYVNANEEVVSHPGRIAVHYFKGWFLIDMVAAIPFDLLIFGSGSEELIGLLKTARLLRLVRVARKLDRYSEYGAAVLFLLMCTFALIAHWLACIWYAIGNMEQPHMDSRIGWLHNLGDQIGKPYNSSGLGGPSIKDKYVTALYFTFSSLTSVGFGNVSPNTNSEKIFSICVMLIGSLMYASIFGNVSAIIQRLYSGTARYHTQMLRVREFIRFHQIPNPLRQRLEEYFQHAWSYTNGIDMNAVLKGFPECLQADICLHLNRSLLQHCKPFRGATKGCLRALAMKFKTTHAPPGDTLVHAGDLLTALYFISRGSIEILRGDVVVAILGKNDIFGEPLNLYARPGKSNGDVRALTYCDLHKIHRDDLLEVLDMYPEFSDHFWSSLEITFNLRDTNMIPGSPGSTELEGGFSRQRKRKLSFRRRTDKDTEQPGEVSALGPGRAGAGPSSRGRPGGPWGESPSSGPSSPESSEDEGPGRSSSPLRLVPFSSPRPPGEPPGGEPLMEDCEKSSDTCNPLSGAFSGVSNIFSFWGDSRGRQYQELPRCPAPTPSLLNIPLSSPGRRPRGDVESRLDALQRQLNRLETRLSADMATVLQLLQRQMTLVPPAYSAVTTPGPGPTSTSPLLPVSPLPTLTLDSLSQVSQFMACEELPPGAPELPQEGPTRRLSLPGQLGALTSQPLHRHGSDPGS
For `CCCn1c(SCC(=O)N2CCN(c3ccccc3)CC2)nc2ccccc2c1=O`, the “hERG current change (%, negative = inhibition) at 1uM” value was -4.8%. In the case of `CCN(Cc1ccncc1)C(=O)c1cc(COc2ccc(C)c(C)c2)on1`, the “hERG current change (%, negative = inhibition) at 1uM” value is reported as -5.56%. For `CC1(c2nnc(-c3cccc(Cl)c3)o2)CC(c2ccccc2F)=NO1` (stereo not shown), the “hERG current change (%, negative = inhibition) at 1uM” value was 8.2%. In the case of `Cc1ccc(NP(=O)(Oc2ccccc2F)Oc2ccccc2F)cc1`, the “hERG current change (%, negative = inhibition) at 1uM” value is reported as -1.69%. With `Cc1cc(C)n2nc(-c3cnn(C)c3C(F)(F)F)cc2n1` the “hERG current change (%, negative = inhibition) at 1uM” value was 1.96%. In the case of `COc1ccccc1S(=O)(=O)Cc1ccc(C(=O)NCCCN2CCN(c3ccc(F)cc3)CC2)o1`, the “hERG current change (%, negative = inhibition) at 1uM” value is reported as -68.3%. In the case of `Cc1cccc(C(=O)N/N=C/c2ccc(OC3CSC3)cc2)c1`, the “hERG current change (%, negative = inhibition) at 1uM” value is reported as -59.8%. In the case of `CC1(C)CC(=O)C(C(c2cccnc2)C2C(=O)CC(C)(C)CC2=O)C(=O)C1`, the “hERG current change (%, negative = inhibition) at 1uM” value is reported as 2.02%. For `CCCCOc1ccc(Cc2c(COCC)[nH]c(=S)[nH]c2=O)cc1`, the “hERG current change (%, negative = inhibition) at 1uM” value was 13%. `Cn1c(C(=O)N2CCN(c3ccc(Cl)cc3)CC2)cc2c(=O)[nH]c3ccccc3c21` was tested, and the “hERG current change (%, negative = inhibition) at 1uM” value was -56%. `O=C(Cc1ccc([N+](=O)[O-])cc1)NCc1ccccn1` was tested, and the “hERG current change (%, negative = inhibition) at 1uM” value was 12.5%. In the case of `N#C/C(=C/c1ccc(Cl)cc1)NC(=O)c1ccccc1`, the “hERG current change (%, negative = inhibition) at 1uM” value is reported as 12.2%. For `CC(OC(=O)c1ccco1)C(=O)Nc1ccc(Cl)cn1` (stereo not shown), the “hERG current change (%, negative = inhibition) at 1uM” value was 5.93%. With `CCCn1ncc(CN2CCC(n3nccc3NC(=O)c3ccccc3OC)CC2)c1C` the “hERG current change (%, negative = inhibition) at 1uM” value was -73.2%. With `Cc1ccc2nc3c(cc(C(N)=S)c(=N)n3CCCOC(C)C)c(=O)n2c1` the “hERG current change (%, negative = inhibition) at 1uM” value was -65.1%. `CN1CCN(c2ccccc2NC(=O)c2ccc([N+](=O)[O-])o2)CC1` was tested, and the “hERG current change (%, negative = inhibition) at 1uM” value was -62.4%. For `COc1ccc(N2CCN(C(=O)c3ccc(N4CCCCS4(=O)=O)cc3)CC2)cc1`, the “hERG current change (%, negative = inhibition) at 1uM” value was 10.7%. `O=C(Nc1ccc(N2CCN(C(=O)c3ccco3)CC2)cc1)c1cc(Br)ccc1Cl` was tested, and the “hERG current change (%, negative = inhibition) at 1uM” value was 8.3%. `O=C(Nc1ccnn1C1CCN(CC(O)CO)CC1)C1CCCC1` (stereo not shown) was tested, and the “hERG current change (%, negative = inhibition) at 1uM” value was 12.5%. With `CCCn1c(N)c(C(=O)CN(C)CC(=O)Nc2c(Cl)cccc2Cl)c(=O)[nH]c1=O` the “hERG current change (%, negative = inhibition) at 1uM” value was 0.55%. `COc1ccc(OC)c(CN2CCC(CNC(=O)Nc3cccc(Cl)c3)CC2)c1` was tested, and the “hERG current change (%, negative = inhibition) at 1uM” value was -26.3%. `CCN1CCc2c(sc3c2c(NCc2ccco2)nc2nnnn23)C1` was tested, and the “hERG current change (%, negative = inhibition) at 1uM” value was -69.3%. `Cl.N=c1n(CCN2CCCCC2)c2ccccc2n1CC(O)COc1ccccc1` (stereo not shown) was tested, and the “hERG current change (%, negative = inhibition) at 1uM” value was -32.7%. With `COc1ccc(C(=O)C2CCCN(Cc3cnc(C)s3)C2)cc1OC` (stereo not shown) the “hERG current change (%, negative = inhibition) at 1uM” value was 2.68%. In the case of `Cc1ccc2c(c1)Oc1ccc(NC(=O)CCCl)cc1C(=O)N2`, the “hERG current change (%, negative = inhibition) at 1uM” value is reported as 3.94%. In the case of `N=c1c(C(=O)NCc2ccc3c(c2)OCO3)cc2c(=O)n3ccccc3nc2n1Cc1cccnc1`, the “hERG current change (%, negative = inhibition) at 1uM” value is reported as -51.5%. With `CCOc1ccc2nc(SCC(=O)N(CC(C)C)c3c(N)n(Cc4ccccc4)c(=O)[nH]c3=O)[nH]c2c1` the “hERG current change (%, negative = inhibition) at 1uM” value was 9.81%. `NC(=O)c1ccc(NC(=O)c2cccc(Oc3ccccc3)c2)cc1` was tested, and the “hERG current change (%, negative = inhibition) at 1uM” value was 12.5%. For `COc1cc(C2NC(=O)C(C#N)=C(Nc3cccc(C)c3)S2)ccc1O` (stereo not shown), the “hERG current change (%, negative = inhibition) at 1uM” value was 18.5%. For `COc1ccc(CCNC(=O)CN(C2CCCCC2)S(C)(=O)=O)cc1`, the “hERG current change (%, negative = inhibition) at 1uM” value was 4.21%. For `CCCN(CCC)CCCOC(=O)c1ccc(Cl)cc1Cl.Cl`, the “hERG current change (%, negative = inhibition) at 1uM” value was -56.8%. In the case of `CC1(c2ccc3ccccc3c2)NC(=O)N(CC(=O)Nc2ncccc2O)C1=O` (stereo not shown), the “hERG current change (%, negative = inhibition) at 1uM” value is reported as 14.4%. With `COC(=O)c1cc2sccc2n1CC(=O)Nc1ccc(OC)c(OC)c1OC` the “hERG current change (%, negative = inhibition) at 1uM” value was 9.49%. `OC(COc1ccc(Cl)cc1)CN1CCN(c2ccccn2)CC1` (stereo not shown) was tested, and the “hERG current change (%, negative = inhibition) at 1uM” value was -37.7%. With `Cc1cccc(C(=O)NCCCn2ccnc2)c1C` the “hERG current change (%, negative = inhibition) at 1uM” value was 4.84%. `COc1cccc(CN2CCCC(C(=O)c3ccccc3SC)C2)c1O` (stereo not shown) was tested, and the “hERG current change (%, negative = inhibition) at 1uM” value was -76.9%. In the case of `Cc1c(Cl)cccc1NC(=S)NNc1ncc(C(F)(F)F)cc1Cl`, the “hERG current change (%, negative = inhibition) at 1uM” value is reported as 4.45%. For `CC(=O)NCCC(=O)Nc1sc2c(c1-c1nc3ccccc3[nH]1)CCCC2`, the “hERG current change (%, negative = inhibition) at 1uM” value was 7.25%. In the case of `COCC1CCN(Cc2cn[nH]c2-c2ccc(OC)c(F)c2)C1` (stereo not shown), the “hERG current change (%, negative = inhibition) at 1uM” value is reported as 3.17%. `O=C(CCCN1C(=O)C2CCCCN2C1=O)N1CCN(c2ccc([N+](=O)[O-])cc2)CC1` (stereo not shown) was tested, and the “hERG current change (%, negative = inhibition) at 1uM” value was -78.5%. `COc1ccc(S(=O)(=O)N2CCN(C(=O)CN3C(=O)NC(C)(C)C3=O)CC2)cc1` was tested, and the “hERG current change (%, negative = inhibition) at 1uM” value was 14%. For `CC(=O)NCCc1nc(-c2ccc(Cl)cc2)no1`, the “hERG current change (%, negative = inhibition) at 1uM” value was 10.3%. For `CCCCCc1cc(=O)oc2c(C(CCN3CCCCC3)c3cc(OC)c(OC)c(OC)c3)c(OC)cc(OC)c12` (stereo not shown), the “hERG current change (%, negative = inhibition) at 1uM” value was -10.6%.
